Laboratory results reported in PubChem BioAssay (NCATS).
“And” between values parts separate entries of the source, which are not always exact repeats. Equal values may be shown once. Inconclusive results are not listed. Where a call stands in place of a potency, no number is given. The source made the active and inactive calls. Calls follow the shape of the dose curve; as a rule, active = well fitted curve in the direction sought with a large enough effect; inconclusive = small, poorly fitted or top-dose-only effect, or another doubt; inactive = no such curve, though single readings can be large; an effect the other way counts as inactive or inconclusive.

Biological target: Cytochrome P450 3A7 (Homo sapiens) (UniProt P24462)
Sequence (P24462 whole entry, looked up): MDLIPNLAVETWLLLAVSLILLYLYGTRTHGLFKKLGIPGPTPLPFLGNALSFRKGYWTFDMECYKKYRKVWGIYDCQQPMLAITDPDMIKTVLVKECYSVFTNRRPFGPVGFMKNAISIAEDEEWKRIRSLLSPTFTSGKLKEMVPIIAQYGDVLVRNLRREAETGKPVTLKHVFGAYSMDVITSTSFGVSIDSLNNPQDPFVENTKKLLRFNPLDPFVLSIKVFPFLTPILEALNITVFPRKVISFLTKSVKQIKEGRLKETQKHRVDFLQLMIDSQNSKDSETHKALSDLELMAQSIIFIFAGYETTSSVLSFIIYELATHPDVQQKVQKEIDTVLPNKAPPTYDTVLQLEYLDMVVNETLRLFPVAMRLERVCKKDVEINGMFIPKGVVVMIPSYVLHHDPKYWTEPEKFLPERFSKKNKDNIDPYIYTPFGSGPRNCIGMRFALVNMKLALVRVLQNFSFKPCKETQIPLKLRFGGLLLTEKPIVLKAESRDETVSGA
Experiment: Cytochrome P450 family 3 subfamily A member 7 (CYP3A7) small molecule antagonists: luciferase biochemical qHTS assay (AID 1963596); also: nearly all actives have a fitted effect of over 40% in size
Conditions: P450-Glo CYP3A7 enzyme luminescence, 1 h; series mostly up to 57.4 µM
Procedure, shortened: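 Recombinant CYP3A7 P450-Glo luminescent assay: enzyme-proluciferin substrate mix preincubated with compound 10 min at room temperature, reaction started with NADPH regeneration system for 1 h. Luciferin detected by luminescence; ketoconazole as positive control.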
Potency is read from the fitted curve at half-maximal effect.

Q: For c1ccc(N2CCN(CCc3nn[nH]n3)CC2)cc1, which Potency is on record?
A: inactive

Q: For Cc1onc(-c2ccccc2)c1C(=O)N1CCN(c2ccc([N+](=O)[O-])cc2Cl)CC1, which Potency is on record?
A: inactive

Q: Which Potency does the source give for N#Cc1ccc2[nH]c(O)c(-c3ccc(CN4CCOCC4)cn3)c2c1 here?
A: inactive

Q: For CCc1cc2c(=O)c(-c3nc4ccccc4s3)coc2c(CN2CCCCC2)c1O, which Potency is on record?
A: inactive

Q: With CC(C(=O)O)c1ccc(C(=O)c2cccs2)cc1 (stereo not drawn) as the compound, how does the Potency read?
A: inactive

Q: For CCCN1CCC(c2cccc(S(C)(=O)=O)c2)CC1, which Potency is on record?
A: inactive

Q: Which Potency does the source give for COc1cc(OC)c(NC(=O)c2ccc(Cc3cc4c(cc3C)C(C)(C)CCC4(C)C)o2)c(OC)c1 here?
A: inactive

Q: For COc1ccccc1N1CCN(CC[C@@](C)(C(=O)C2CCCCC2)c2ccccc2)CC1, which Potency is on record?
A: inactive

Q: With NC(=O)c1ccccc1O as the compound, how does the Potency read?
A: inactive

Q: Which Potency does the source give for CCCN1CCC[C@@H](c2cccc(S(C)(=O)=O)c2)C1 here?
A: inactive

Q: For CCC[C@H](N[C@@H](C)C(=O)N1[C@H](C(=O)O)C[C@@H]2CCCC[C@@H]21)C(=O)O, which Potency is on record?
A: inactive

Q: With O=C(c1ccc(F)cc1)C1CCN(CCn2c(=O)nc3n(c2=O)CCCC3)CC1 as the compound, how does the Potency read?
A: inactive

Q: Which Potency does the source give for CC1(c2nc3c(C(N)=O)cccc3[nH]2)CCCN1 (stereo not drawn) here?
A: inactive

Q: For Cc1nc2sc(C(=O)NCc3ccncc3)c(N)c2c(C)c1Cl, which Potency is on record?
A: inactive

Q: Which Potency does the source give for COC(=O)c1ccc2c(c1)nc(NC(=O)c1ccccc1)n2CCCc1ccccc1 here?
A: inactive

Q: For Cc1cc2sc(NC(=O)Cc3ccccc3)nc2cc1Cl, which Potency is on record?
A: inactive

Q: With CN1CCc2nc(C(=O)N[C@@H]3C[C@@H](C(=O)N(C)C)CC[C@@H]3NC(=O)C(=O)Nc3ccc(Cl)cn3)sc2C1 as the compound, how does the Potency read?
A: inactive

Q: Which Potency does the source give for C[C@H]1CO[C@@H]2Cn3cc(C(=O)NCc4ccc(F)cc4F)c(=O)c(O)c3C(=O)N12 here?
A: inactive

Q: With CN(C)c1nc(NC2CCC(NC(=O)c3ccc(F)c(F)c3)CC2)nc2ccccc12 (stereo not drawn) as the compound, how does the Potency read?
A: inactive

Q: With CC(C)CCC(=O)CC1c2ccccc2C(=O)N1c1ccc2ccc(Cl)nc2n1 (stereo not drawn) as the compound, how does the Potency read?
A: inactive

Q: For C[C@]12C=CC(=O)C=C1CC[C@@H]1[C@@H]2[C@@H](O)C[C@@]2(C)[C@H]1CC[C@]2(O)C(=O)COC(=O)CCC(=O)O, which Potency is on record?
A: inactive

Q: With CN1CCN(C2=Nc3ccccc3Nc3ccc(O)cc32)CC1 as the compound, how does the Potency read?
A: inactive

Q: For CN1CCc2cc(Cl)c(O)cc2[C@@H](c2cccc3c2OCC3)C1, which Potency is on record?
A: inactive

Q: For Cc1c(C(=O)Nc2ccc(N3CC(C)OC(C)C3)nc2)cccc1-c1ccc(OC(F)(F)F)cc1 (stereo not drawn), which Potency is on record?
A: inactive

Q: With Cn1c2ccc(NC(=O)c3ccccc3)cc2c(=O)n2nc(C(=O)O)cc12 as the compound, how does the Potency read?
A: inactive

Q: With CCCNc1ccc2ncc(-c3ccc4[nH]ncc4c3)n2n1 as the compound, how does the Potency read?
A: inactive

Q: With O=S(=O)(c1ccc(Cl)cc1)N1CCN(c2ccnc3cc(Cl)ccc23)CC1 as the compound, how does the Potency read?
A: inactive

Q: For CN(C)C(=O)C(=O)c1cn(C)c2cc(Cl)c(C(=O)N3CCC(Cc4ccc(F)cc4)CC3)cc12, which Potency is on record?
A: inactive

Q: For COc1ccc(C(Cl)=C(c2ccc(OC)cc2)c2ccc(OC)cc2)cc1, which Potency is on record?
A: inactive

Q: For Nc1ccc(C(=O)Nc2ccccc2N)cc1, which Potency is on record?
A: 17.4 µM (active)

Q: For O=C(NCc1ccccc1)c1ccc2c(=O)n(-c3cccc(C(F)(F)F)c3)c(=S)[nH]c2c1, which Potency is on record?
A: inactive

Q: For Clc1ccc2c(c1)C1=NCCN1c1c(-c3noc(C4CC4)n3)ncn1-2, which Potency is on record?
A: inactive

Q: For COc1cc2ncnc(Nc3cccc(I)c3)c2cc1OC, which Potency is on record?
A: inactive

Q: Which Potency does the source give for FC(F)(F)c1ccccc1-c1cc(C(F)(F)F)c2nc(C3=NOC4(CCCCC4)C3)[nH]c2c1 here?
A: inactive

Q: With c1ccc(C(OC2CCN(CCCc3nn[nH]n3)CC2)c2ccccc2)cc1 as the compound, how does the Potency read?
A: inactive

Q: Which Potency does the source give for CCC(C)C(N)C(=O)NCCN1CCOCC1 (stereo not drawn) here?
A: inactive

Q: For CC(C)(C)NCC(O)COc1cccc2c1CCCC2=O (stereo not drawn), which Potency is on record?
A: inactive

Q: With CCNC(=O)N1CCCN(c2ccc(C(=O)NCCc3ccc(Cl)cc3Cl)cc2NC(=O)c2cccc(Cl)c2)CC1 as the compound, how does the Potency read?
A: inactive

Q: Which Potency does the source give for COc1cc(N2CCOCC2)ccc1NC(=O)c1csc(-c2cccnc2)n1 here?
A: inactive

System: not listed separately
Experiment: Viability qHTS for spleen associated tyrosine kinase inhibitor (SYKi) drug resistant MV4-11 cells (AID 1963824); also: nearly all actives have a fitted effect of over 35% in size
Conditions: SYKi-resistant MV4-11 viability, CellTiter-Glo, 72 h; series mostly up to 45 µM
Procedure, shortened: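 SYK-inhibitor-resistant MV4-11 AML cells were seeded at 500 per well onto compound and cultured 72 hours (37 °C, 5% CO2). CellTiter-Glo was then added, and after 10 min at room temperature, luminescence gave viability.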

Q: Which Potency does the source give for c1ccc(N2CCN(CCc3nn[nH]n3)CC2)cc1 here?
A: inactive

Q: Which Potency does the source give for Cc1onc(-c2ccccc2)c1C(=O)N1CCN(c2ccc([N+](=O)[O-])cc2Cl)CC1 here?
A: 13 µM (active)

Q: With N#Cc1ccc2[nH]c(O)c(-c3ccc(CN4CCOCC4)cn3)c2c1 as the compound, how does the Potency read?
A: inactive

Q: For CCc1cc2c(=O)c(-c3nc4ccccc4s3)coc2c(CN2CCCCC2)c1O, which Potency is on record?
A: inactive

Q: For CC(C(=O)O)c1ccc(C(=O)c2cccs2)cc1 (stereo not drawn), which Potency is on record?
A: inactive

Q: For CCCN1CCC(c2cccc(S(C)(=O)=O)c2)CC1, which Potency is on record?
A: inactive

Q: With COc1cc(OC)c(NC(=O)c2ccc(Cc3cc4c(cc3C)C(C)(C)CCC4(C)C)o2)c(OC)c1 as the compound, how does the Potency read?
A: 11.6 µM (active)

Q: For COc1ccccc1N1CCN(CC[C@@](C)(C(=O)C2CCCCC2)c2ccccc2)CC1, which Potency is on record?
A: 14.6 µM (active)

Q: For NC(=O)c1ccccc1O, which Potency is on record?
A: inactive

Q: Which Potency does the source give for CCCN1CCC[C@@H](c2cccc(S(C)(=O)=O)c2)C1 here?
A: 10.3 µM (active)

Q: For CCC[C@H](N[C@@H](C)C(=O)N1[C@H](C(=O)O)C[C@@H]2CCCC[C@@H]21)C(=O)O, which Potency is on record?
A: inactive

Q: Which Potency does the source give for O=C(c1ccc(F)cc1)C1CCN(CCn2c(=O)nc3n(c2=O)CCCC3)CC1 here?
A: inactive

Q: For CC1(c2nc3c(C(N)=O)cccc3[nH]2)CCCN1 (stereo not drawn), which Potency is on record?
A: inactive

Q: Which Potency does the source give for Cc1nc2sc(C(=O)NCc3ccncc3)c(N)c2c(C)c1Cl here?
A: inactive

Q: For COC(=O)c1ccc2c(c1)nc(NC(=O)c1ccccc1)n2CCCc1ccccc1, which Potency is on record?
A: inactive

Q: Which Potency does the source give for Cc1cc2sc(NC(=O)Cc3ccccc3)nc2cc1Cl here?
A: inactive

Q: With CN1CCc2nc(C(=O)N[C@@H]3C[C@@H](C(=O)N(C)C)CC[C@@H]3NC(=O)C(=O)Nc3ccc(Cl)cn3)sc2C1 as the compound, how does the Potency read?
A: inactive

Q: For C[C@H]1CO[C@@H]2Cn3cc(C(=O)NCc4ccc(F)cc4F)c(=O)c(O)c3C(=O)N12, which Potency is on record?
A: 7.31 µM (active)

Q: With CN(C)c1nc(NC2CCC(NC(=O)c3ccc(F)c(F)c3)CC2)nc2ccccc12 (stereo not drawn) as the compound, how does the Potency read?
A: 0.82 µM (active)

Q: With CC(C)CCC(=O)CC1c2ccccc2C(=O)N1c1ccc2ccc(Cl)nc2n1 (stereo not drawn) as the compound, how does the Potency read?
A: inactive

Q: With C[C@]12C=CC(=O)C=C1CC[C@@H]1[C@@H]2[C@@H](O)C[C@@]2(C)[C@H]1CC[C@]2(O)C(=O)COC(=O)CCC(=O)O as the compound, how does the Potency read?
A: inactive

Q: For CN1CCN(C2=Nc3ccccc3Nc3ccc(O)cc32)CC1, which Potency is on record?
A: inactive

Q: With CN1CCc2cc(Cl)c(O)cc2[C@@H](c2cccc3c2OCC3)C1 as the compound, how does the Potency read?
A: 11.6 µM (active)

Q: Which Potency does the source give for Cc1c(C(=O)Nc2ccc(N3CC(C)OC(C)C3)nc2)cccc1-c1ccc(OC(F)(F)F)cc1 (stereo not drawn) here?
A: 10.3 µM (active)

Q: Which Potency does the source give for Cn1c2ccc(NC(=O)c3ccccc3)cc2c(=O)n2nc(C(=O)O)cc12 here?
A: inactive

Q: With CCCNc1ccc2ncc(-c3ccc4[nH]ncc4c3)n2n1 as the compound, how does the Potency read?
A: 0.0116 µM (active)

Q: With O=S(=O)(c1ccc(Cl)cc1)N1CCN(c2ccnc3cc(Cl)ccc23)CC1 as the compound, how does the Potency read?
A: 16.4 µM (active)

Q: For CN(C)C(=O)C(=O)c1cn(C)c2cc(Cl)c(C(=O)N3CCC(Cc4ccc(F)cc4)CC3)cc12, which Potency is on record?
A: 8.2 µM (active)

Q: Which Potency does the source give for COc1ccc(C(Cl)=C(c2ccc(OC)cc2)c2ccc(OC)cc2)cc1 here?
A: inactive

Q: With Nc1ccc(C(=O)Nc2ccccc2N)cc1 as the compound, how does the Potency read?
A: 7.5 µM (active)

Q: Which Potency does the source give for O=C(NCc1ccccc1)c1ccc2c(=O)n(-c3cccc(C(F)(F)F)c3)c(=S)[nH]c2c1 here?
A: inactive

Q: Which Potency does the source give for Clc1ccc2c(c1)C1=NCCN1c1c(-c3noc(C4CC4)n3)ncn1-2 here?
A: inactive

Q: With COc1cc2ncnc(Nc3cccc(I)c3)c2cc1OC as the compound, how does the Potency read?
A: 2.91 µM (active) and 13 µM (active)

Q: For FC(F)(F)c1ccccc1-c1cc(C(F)(F)F)c2nc(C3=NOC4(CCCCC4)C3)[nH]c2c1, which Potency is on record?
A: 16.4 µM (active)

Q: Which Potency does the source give for c1ccc(C(OC2CCN(CCCc3nn[nH]n3)CC2)c2ccccc2)cc1 here?
A: inactive

Q: For CCC(C)C(N)C(=O)NCCN1CCOCC1 (stereo not drawn), which Potency is on record?
A: inactive

Q: Which Potency does the source give for CC(C)(C)NCC(O)COc1cccc2c1CCCC2=O (stereo not drawn) here?
A: inactive

Q: For CCNC(=O)N1CCCN(c2ccc(C(=O)NCCc3ccc(Cl)cc3Cl)cc2NC(=O)c2cccc(Cl)c2)CC1, which Potency is on record?
A: 20.6 µM (active)

Q: For COc1cc(N2CCOCC2)ccc1NC(=O)c1csc(-c2cccnc2)n1, which Potency is on record?
A: 0.259 µM (active)
